Inhibition data for 25 compounds are collected here from PubChem BioAssay AID1026 (Columbia University Molecular Screening Center, 2008).

Values without a mark were called inactive. No rule for the calls is given here.

For the experiment, the target named is Bifunctional epoxide hydrolase 2 (Homo sapiens) (UniProt P34913). As to the kind of experiment: sEH inhibitor concentration-response potency, dose response, biochemical, human sEH, fluorescence, Infinite200 (AID 1026). As to conditions: recombinant human sEH, fluorogenic substrate, at 0.2 µM, hits give high values.
Bifunctional epoxide hydrolase 2 (Homo sapiens), sequence (P34913 whole entry, looked up): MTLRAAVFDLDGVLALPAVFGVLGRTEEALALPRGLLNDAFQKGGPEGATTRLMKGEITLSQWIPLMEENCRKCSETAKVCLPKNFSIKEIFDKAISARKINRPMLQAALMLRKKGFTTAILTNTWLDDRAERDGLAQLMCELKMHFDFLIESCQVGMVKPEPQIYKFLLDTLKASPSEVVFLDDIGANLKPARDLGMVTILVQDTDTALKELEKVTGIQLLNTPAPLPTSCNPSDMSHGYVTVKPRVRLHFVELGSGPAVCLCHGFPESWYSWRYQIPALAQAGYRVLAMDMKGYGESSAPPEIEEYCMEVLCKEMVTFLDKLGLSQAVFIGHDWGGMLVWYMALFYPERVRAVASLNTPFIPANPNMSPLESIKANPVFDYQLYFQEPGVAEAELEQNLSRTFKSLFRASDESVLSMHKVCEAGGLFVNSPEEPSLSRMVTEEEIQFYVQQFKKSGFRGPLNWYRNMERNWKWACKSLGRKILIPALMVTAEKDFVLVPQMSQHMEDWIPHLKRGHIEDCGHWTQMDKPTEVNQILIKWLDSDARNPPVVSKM
With `O=C(Nc1ccc2c(c1)nc1n2CCN(C2CCCCC2)C1)NC1CCCCC1`, the inhibition was 72.7%. Consider `CC(C)(C)c1ccc(C(=O)N2CCC(C(=O)NCCC3=CCCCC3)CC2)cc1`, for which the inhibition was 38%. For `C/C(=N\NC(=O)c1cccc(S(=O)(=O)Nc2ccccc2Cl)c1)c1ccc(-n2ccnc2)cc1` the value was 56%; for `CCn1nc(CC(=O)Nc2ccc(-n3cnnn3)c(C)c2)c2ccccc2c1=O`, 48.9%. Turning to `COc1ccc(N2CCC(CNC(=O)Nc3cccc(OC)c3)C2)cc1` (stereo not given), the inhibition was 44.5%. The result for `Cc1ccccc1CSCCNC(=O)CCSc1ccccc1` reads 44.2%. As for `CCOc1ccc(NC(=O)NCC2CCN(c3ccc(OC)cc3)C2)cc1` (stereo not given), the inhibition is 26.9%. As for `O=C(Nc1cccc(F)c1)NC1CC2CCCC(C1)N2C1CC1` (stereo not given), the inhibition is 58.4%. For `CC(C)c1ccc(NC(=O)N2CCC(c3nc4ccccc4o3)CC2)cc1` the value was 66.3%. The result for `O=C(NCc1ccc2c(c1)OCO2)C1CCC(CNS(=O)(=O)c2cccc3nsnc23)CC1` (stereo not given) reads 59.7%. `Cc1ccccc1C(=O)N1CCC(C(=O)Nc2ccc(S(=O)(=O)N(C)C(C)C)cc2)CC1`: the inhibition is 50.3%. With `CC(C)(C)c1cnnn1-c1ccc(NC(=O)c2ccc3c(c2)OCO3)cc1`, the inhibition was 68.6%. As for `CCn1c(C(=O)N2CCC(C(=O)NCCCSC3CCCCC3)CC2)cc2sccc21`, the inhibition is 61.7%. The result for `O=C(CCCCCn1c(=S)[nH]c2ccccc2c1=O)NCc1ccc2c(c1)OCO2` reads 59.3%; that for `CC(C)(C)n1nnnc1CN1CCC(NC(=O)NC2CCCCC2)CC1`, 70.3%.

`O=C(Nc1ccc(F)c(F)c1)NC1CCCCC1`: the inhibition is 55.5%.

With `CCCCOc1cccc(/C=N/NC(=O)c2csc(C)c2C)c1`, the inhibition is 60.7%. Take `O=C(NCCC(c1ccccc1)c1ccccc1)c1ccc(Br)o1`: the inhibition is 72%.

For `CCN(CCCNC(=O)C1CCN(S(=O)(=O)N2CCC3(CC2)OCCO3)CC1)c1ccccc1`, the inhibition is 53.8%. As for `O=C(Nc1ccc(Cl)cc1)N1CCC(c2nc(-c3ccccc3Cl)no2)CC1`, the inhibition is 62.8%. The result for `O=C(NC12CC3CC(CC(C3)C1)C2)N1CC2Cc3cccc(=O)n3C(C2)C1` (stereo not given) reads 54.2%; that for `CCCC(=O)Nn1cnc2c(c1=O)C1(CCCCC1)Cc1ccccc1-2`, 71.2%. `Cc1ccc2c(c1)nnn2C1CCN(C(=O)NC23CC4CC(CC(C4)C2)C3)CC1`: the inhibition is 60.5%. As for `Cc1ccccc1C(=O)N1CCN(c2ccc(NC(=O)CSc3ccc(Cl)cc3)cc2)CC1`, the inhibition is 60.1%. The result for `COc1ccc(CNC(=O)C2CCC(CNS(=O)(=O)c3cccc4nsnc34)CC2)cc1` (stereo not given) reads 74.4%.
